Reference: ChEMBL document CHEMBL1961873, “Compounds: GSK PKIS; Assays: Nanosyn kinase panel” (2012)

Tests used:
[1] = target: T1, Ephrin type-B receptor 2 (Homo sapiens) (UniProt P29323); details: at 1 µM
T1 sequence (whole entry): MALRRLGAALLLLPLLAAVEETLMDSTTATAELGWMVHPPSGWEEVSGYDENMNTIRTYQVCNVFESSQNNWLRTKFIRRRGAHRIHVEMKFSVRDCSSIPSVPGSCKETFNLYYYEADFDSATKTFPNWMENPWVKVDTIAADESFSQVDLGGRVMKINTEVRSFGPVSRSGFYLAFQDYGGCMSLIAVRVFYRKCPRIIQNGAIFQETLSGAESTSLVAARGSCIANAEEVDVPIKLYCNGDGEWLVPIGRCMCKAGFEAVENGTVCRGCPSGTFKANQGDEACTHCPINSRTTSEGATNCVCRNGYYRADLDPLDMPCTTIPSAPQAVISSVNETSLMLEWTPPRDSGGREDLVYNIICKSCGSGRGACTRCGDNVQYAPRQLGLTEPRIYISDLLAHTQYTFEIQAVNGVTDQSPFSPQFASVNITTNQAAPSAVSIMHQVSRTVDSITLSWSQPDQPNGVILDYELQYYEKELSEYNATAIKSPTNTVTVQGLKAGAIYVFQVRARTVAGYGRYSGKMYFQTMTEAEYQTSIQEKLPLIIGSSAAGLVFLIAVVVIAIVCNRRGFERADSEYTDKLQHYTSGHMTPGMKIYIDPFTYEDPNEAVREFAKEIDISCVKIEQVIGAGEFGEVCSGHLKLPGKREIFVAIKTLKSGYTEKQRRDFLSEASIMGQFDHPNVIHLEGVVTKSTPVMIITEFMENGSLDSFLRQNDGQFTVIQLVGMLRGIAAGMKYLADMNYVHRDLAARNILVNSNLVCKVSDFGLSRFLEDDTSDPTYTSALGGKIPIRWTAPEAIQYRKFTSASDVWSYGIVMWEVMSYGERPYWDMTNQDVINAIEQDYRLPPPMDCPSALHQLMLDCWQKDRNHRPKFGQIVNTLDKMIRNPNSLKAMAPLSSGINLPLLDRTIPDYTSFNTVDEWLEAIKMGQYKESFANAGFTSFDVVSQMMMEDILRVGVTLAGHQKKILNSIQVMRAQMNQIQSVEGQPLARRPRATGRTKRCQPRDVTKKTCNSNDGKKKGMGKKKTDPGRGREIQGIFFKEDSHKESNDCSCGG

[2] = target: T2, Ephrin type-B receptor 3 (Homo sapiens) (UniProt P54753); details: at 0.1 µM
T2 sequence (whole entry): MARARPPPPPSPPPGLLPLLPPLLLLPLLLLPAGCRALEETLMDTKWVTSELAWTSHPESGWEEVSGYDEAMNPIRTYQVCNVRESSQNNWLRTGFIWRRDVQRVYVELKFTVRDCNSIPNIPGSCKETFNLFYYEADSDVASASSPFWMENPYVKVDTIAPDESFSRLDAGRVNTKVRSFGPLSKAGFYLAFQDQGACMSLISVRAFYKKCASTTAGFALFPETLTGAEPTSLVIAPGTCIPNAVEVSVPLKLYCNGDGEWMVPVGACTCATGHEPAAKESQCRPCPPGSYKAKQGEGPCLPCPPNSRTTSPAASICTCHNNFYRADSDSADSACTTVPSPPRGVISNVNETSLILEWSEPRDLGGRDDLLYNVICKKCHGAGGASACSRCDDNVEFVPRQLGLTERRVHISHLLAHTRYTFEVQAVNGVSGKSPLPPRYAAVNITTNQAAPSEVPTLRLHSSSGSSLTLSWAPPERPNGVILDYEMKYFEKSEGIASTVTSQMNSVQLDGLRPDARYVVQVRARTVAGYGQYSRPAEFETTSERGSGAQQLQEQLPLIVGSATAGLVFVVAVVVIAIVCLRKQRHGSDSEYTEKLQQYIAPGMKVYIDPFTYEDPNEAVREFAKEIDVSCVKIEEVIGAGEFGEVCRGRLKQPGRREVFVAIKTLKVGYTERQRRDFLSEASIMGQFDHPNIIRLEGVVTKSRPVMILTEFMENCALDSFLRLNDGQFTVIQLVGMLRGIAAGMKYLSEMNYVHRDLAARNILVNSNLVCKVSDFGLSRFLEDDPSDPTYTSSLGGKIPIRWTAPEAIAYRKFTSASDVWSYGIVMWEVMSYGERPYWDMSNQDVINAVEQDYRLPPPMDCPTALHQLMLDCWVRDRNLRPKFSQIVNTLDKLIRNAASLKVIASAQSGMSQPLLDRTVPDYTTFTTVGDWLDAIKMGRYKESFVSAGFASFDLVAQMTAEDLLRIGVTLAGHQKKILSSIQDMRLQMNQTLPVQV

[3] = target: T2, Ephrin type-B receptor 3 (Homo sapiens); details: at 1 µM
[4] = target: T3, Ephrin type-B receptor 4 (Homo sapiens) (UniProt P54760); details: at 0.1 µM
T3 sequence (whole entry): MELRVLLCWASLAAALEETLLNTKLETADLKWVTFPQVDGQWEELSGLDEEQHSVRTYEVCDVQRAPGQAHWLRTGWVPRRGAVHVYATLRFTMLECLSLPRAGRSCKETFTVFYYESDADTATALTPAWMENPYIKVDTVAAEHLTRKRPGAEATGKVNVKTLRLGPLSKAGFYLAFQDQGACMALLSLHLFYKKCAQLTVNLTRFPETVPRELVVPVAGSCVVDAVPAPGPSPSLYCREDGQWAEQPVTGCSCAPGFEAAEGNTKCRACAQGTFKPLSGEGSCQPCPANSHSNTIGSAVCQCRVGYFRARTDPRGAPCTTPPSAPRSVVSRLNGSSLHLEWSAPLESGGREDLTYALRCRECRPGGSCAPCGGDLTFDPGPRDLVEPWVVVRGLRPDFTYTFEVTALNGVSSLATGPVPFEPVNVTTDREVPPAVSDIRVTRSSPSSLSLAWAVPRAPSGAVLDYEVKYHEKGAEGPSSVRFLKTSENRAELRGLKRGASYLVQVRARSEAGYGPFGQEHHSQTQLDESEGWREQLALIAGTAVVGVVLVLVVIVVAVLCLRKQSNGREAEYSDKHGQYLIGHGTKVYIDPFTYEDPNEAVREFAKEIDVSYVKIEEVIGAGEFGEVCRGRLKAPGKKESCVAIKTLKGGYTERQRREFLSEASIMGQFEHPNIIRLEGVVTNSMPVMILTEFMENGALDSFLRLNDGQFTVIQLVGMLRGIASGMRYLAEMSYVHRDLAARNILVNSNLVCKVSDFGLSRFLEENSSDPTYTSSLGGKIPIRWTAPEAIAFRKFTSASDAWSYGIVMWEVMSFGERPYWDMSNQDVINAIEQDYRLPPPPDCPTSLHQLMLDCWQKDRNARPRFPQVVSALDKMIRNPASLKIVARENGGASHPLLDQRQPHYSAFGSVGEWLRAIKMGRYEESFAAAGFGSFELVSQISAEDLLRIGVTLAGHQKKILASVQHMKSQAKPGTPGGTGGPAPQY

[5] = target: T3, Ephrin type-B receptor 4 (Homo sapiens); details: at 1 µM
[6] = target: Receptor tyrosine-protein kinase erbB-2 (Homo sapiens) (UniProt P04626); details: at 0.1 µM
[7] = target: Receptor tyrosine-protein kinase erbB-2 (Homo sapiens) (UniProt P04626); details: at 1 µM
[8] = target: Receptor tyrosine-protein kinase erbB-4 (Homo sapiens) (UniProt Q15303); details: at 0.1 µM
[9] = target: Receptor tyrosine-protein kinase erbB-4 (Homo sapiens) (UniProt Q15303); details: at 1 µM
[10] = target: Tyrosine-protein kinase Fer (Homo sapiens) (UniProt P16591); details: at 0.1 µM;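 further: reported figures are averaged percent inhibition of FER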
Tyrosine-protein kinase Fer (Homo sapiens), sequence (P16591 whole entry, looked up): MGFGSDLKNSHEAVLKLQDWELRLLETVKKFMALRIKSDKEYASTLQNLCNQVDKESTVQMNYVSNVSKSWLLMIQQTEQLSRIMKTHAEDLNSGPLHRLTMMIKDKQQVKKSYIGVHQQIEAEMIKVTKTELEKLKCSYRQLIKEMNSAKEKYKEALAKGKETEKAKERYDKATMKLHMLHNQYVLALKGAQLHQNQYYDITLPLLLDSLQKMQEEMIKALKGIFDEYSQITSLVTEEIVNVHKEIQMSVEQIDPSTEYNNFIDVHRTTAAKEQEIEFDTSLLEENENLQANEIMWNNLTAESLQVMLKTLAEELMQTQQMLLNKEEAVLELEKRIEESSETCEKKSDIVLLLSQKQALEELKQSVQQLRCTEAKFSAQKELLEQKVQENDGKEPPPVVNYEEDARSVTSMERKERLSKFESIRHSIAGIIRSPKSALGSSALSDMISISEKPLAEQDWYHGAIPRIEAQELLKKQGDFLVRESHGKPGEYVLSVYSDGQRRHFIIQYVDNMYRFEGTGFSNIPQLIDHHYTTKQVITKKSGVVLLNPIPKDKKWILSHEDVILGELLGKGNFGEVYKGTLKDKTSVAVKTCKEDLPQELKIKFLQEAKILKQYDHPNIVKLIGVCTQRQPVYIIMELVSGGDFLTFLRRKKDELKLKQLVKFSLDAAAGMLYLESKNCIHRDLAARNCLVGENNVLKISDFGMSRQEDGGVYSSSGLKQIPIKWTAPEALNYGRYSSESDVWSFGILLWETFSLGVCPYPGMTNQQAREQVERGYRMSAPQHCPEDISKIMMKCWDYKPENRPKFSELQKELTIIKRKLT

Receptor tyrosine-protein kinase erbB-2 (Homo sapiens), sequence (P04626 whole entry): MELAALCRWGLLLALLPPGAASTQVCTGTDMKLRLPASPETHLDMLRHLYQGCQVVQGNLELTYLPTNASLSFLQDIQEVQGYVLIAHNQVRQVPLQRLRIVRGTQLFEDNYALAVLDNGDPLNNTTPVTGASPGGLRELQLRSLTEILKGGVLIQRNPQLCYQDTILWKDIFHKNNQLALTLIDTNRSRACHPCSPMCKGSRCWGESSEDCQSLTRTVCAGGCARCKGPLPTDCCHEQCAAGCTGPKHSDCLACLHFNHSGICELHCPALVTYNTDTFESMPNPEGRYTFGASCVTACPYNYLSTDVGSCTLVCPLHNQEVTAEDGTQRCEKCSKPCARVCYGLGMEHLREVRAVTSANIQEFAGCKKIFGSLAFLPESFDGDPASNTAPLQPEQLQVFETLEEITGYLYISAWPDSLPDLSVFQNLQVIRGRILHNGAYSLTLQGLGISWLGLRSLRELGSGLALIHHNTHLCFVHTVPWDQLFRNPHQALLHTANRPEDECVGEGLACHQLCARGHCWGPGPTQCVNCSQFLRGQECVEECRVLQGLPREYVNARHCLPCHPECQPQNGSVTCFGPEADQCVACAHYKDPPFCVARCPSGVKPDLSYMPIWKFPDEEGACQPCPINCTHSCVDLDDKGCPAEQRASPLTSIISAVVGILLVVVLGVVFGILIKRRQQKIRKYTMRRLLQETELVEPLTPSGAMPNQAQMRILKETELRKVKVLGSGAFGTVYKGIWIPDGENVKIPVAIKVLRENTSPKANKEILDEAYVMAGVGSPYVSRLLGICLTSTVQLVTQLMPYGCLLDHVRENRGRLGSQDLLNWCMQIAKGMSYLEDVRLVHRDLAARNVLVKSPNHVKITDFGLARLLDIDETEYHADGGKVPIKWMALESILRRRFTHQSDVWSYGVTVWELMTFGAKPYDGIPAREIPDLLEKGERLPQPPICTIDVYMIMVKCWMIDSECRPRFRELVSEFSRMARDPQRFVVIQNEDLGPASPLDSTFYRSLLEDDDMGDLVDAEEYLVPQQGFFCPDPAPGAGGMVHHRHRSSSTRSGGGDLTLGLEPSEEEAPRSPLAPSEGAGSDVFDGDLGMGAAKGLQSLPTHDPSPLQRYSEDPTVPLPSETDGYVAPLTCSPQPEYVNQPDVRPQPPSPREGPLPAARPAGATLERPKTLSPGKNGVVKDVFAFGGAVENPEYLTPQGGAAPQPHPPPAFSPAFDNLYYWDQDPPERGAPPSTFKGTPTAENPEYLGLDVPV
Receptor tyrosine-protein kinase erbB-4 (Homo sapiens), sequence (Q15303 whole entry): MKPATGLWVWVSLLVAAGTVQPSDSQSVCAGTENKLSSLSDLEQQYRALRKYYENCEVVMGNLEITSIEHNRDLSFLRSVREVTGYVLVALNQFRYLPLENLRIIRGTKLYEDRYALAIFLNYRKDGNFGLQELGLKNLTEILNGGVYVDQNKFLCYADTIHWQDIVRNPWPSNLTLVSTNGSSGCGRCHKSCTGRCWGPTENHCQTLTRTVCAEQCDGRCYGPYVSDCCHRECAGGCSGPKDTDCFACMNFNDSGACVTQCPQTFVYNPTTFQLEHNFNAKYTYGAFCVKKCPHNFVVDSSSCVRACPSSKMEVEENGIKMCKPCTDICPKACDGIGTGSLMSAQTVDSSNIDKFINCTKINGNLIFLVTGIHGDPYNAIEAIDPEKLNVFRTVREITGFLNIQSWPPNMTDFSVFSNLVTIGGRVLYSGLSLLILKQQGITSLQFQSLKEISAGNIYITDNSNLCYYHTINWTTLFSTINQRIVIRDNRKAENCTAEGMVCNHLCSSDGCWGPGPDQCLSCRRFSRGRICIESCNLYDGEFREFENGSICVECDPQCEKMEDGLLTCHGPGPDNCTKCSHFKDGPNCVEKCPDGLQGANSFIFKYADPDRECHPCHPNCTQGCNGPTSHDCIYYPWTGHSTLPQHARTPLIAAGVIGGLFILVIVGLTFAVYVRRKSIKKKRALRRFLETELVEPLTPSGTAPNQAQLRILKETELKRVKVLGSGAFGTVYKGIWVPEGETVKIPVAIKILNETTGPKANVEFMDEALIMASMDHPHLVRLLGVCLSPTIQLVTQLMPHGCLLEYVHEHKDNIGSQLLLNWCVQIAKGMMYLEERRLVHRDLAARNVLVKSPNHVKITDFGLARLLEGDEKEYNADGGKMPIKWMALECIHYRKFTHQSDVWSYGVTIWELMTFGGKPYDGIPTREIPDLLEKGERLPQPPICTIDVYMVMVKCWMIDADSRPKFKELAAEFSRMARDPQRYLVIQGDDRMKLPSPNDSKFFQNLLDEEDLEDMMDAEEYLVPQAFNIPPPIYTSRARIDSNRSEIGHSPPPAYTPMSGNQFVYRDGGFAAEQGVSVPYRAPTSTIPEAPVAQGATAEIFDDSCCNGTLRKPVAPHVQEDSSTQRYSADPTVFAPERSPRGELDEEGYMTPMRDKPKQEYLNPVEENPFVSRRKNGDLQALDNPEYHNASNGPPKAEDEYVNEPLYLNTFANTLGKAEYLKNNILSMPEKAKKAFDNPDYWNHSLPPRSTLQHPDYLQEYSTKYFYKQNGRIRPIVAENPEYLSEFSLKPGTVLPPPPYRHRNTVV

Row | SMILES | inhibition [1] | inhibition [2] | inhibition [3] | inhibition [4] | inhibition [5] | inhibition [6] | inhibition [7] | inhibition [8] | inhibition [9] | inhibition [10]
1 | COc1ccc2c(-c3ccnc(Nc4cccc(OC(F)(F)F)c4)n3)cnn2n1 | 14.9% | 3.51% | 5.86% | 0.79% | 4.73% | 1.6% | 2.79% | 8.76% | 9.71% | 4.88%
2 | CC(=O)NCc1cccc(C#Cc2cncnc2Nc2ccc(OCc3cccc(F)c3)c(Cl)c2)c1 | -0.33% | 2.82% | 2.99% | 0.57% | 2.91% | -0.95% | -0.83% | 11.6% | 50.4% | 2.72%
3 | NC(=O)c1sc(-n2cnc3ccc(C(F)(F)F)cc32)cc1OCc1ccccc1Br | 7.8% | 7.23% | 4.9% | -1.54% | 0.48% | 1.83% | 1.49% | 6.27% | 10.9% | 2.63%
4 | COc1ccc(-c2cc3c(N)ncnc3o2)cc1 | 4.07% | -1.39% | 0.05% | 0.49% | 0.16% | -0.84% | 0.38% | -1.91% | 1.85% | -0.15%
5 | c1ccc(COc2ccc(Nc3ncnc4ccc(-c5ccco5)cc34)cc2)cc1 | 1.06% | 0.82% | 3.5% | -0.6% | 1.67% | -0.16% | 20% | 20.1% | 79.3% | 1.72%
6 | COc1cccc(-c2c[nH]c3c(N/N=C/c4ccncc4)ncnc23)c1 | 25.9% | 3.32% | -5.7% | 3.21% | 13.5% | 0.26% | 2.47% | 8.94% | 21.9% | 4.27%
7 | CCCN(CCS(C)(=O)=O)Cc1ccc(-c2ccc3ncnc(Nc4ccc(OCc5cccc(F)c5)c(Cl)c4)c3c2)o1 | 5.21% | 4.42% | 2.17% | 3.87% | 1.36% | 19.1% | 82.1% | 76.3% | 79.2% | 2.14%
8 | O=C(Nc1n[nH]c2cc(-c3ccc(F)cc3)ccc12)C1CC1 | 7.07% | 5.69% | 1.87% | 1.47% | 2.87% | 1.75% | -0.76% | 6.81% | 11.6% | 5.3%
9 | N#Cc1c(NC(=O)c2ccc(F)cc2)sc2c1CCCC2 | 5.96% | 2.46% | 3.74% | -0.69% | 0.04% | -0.32% | -0.51% | 5.37% | 7.46% | 0.75%
10 | CC(C)COC(=O)c1ccc2c(c1)/C(=C/Nc1ccc(S(N)(=O)=O)cc1)C(=O)N2 | -4.93% | 0.34% | -4.87% | -1.38% | 1.51% | -2.55% | -0.17% | -2.58% | -2.34% | 0.76%
11 | CCc1nn2ncccc2c1-c1ccnc(NC2CC2)n1 | 5.11% | 2.18% | 3.88% | 1.21% | 3.43% | 3.58% | 5.82% | 3.42% | 8.22% | 0.5%
12 | CC1=C(C(=O)Nc2cc(Cl)c3[nH]ncc3c2)C(c2ccc(C(F)(F)F)cc2)CC(=O)N1 (stereo not given) | 6.01% | 5.62% | 2.94% | -1.21% | 0.29% | 2.74% | 1.78% | 11.9% | 31.2% | 4.27%
13 | CN(C)CCOc1ccc(-c2nc(-c3ccncc3)c(-c3ccc4c(c3)CC/C4=N\O)[nH]2)cc1 | 11.7% | 3.83% | 3.2% | 1.85% | 2.33% | 2.46% | 2.61% | 10% | 15% | 1.86%
14 | COc1ccc(-c2oc3ncnc(N)c3c2-c2ccc(NC(=O)Nc3cc(C(F)(F)F)ccc3F)cc2)cc1 | 89.9% | 92.7% | 99.7% | 83.7% | 96.6% | 4.07% | 8.56% | 12.8% | 14.6% | 8.1%
15 | COC(=O)c1sc(-n2cnc3cc(OC)c(OC)cc32)cc1OCc1ccccc1C(F)(F)F | 10.3% | 7.34% | 6.47% | 2.86% | 3.16% | 3.29% | -2.49% | 8.62% | 11% | 1.07%
16 | CS(=O)(=O)CCNCc1ccc(-c2ccc3ncnc(Nc4ccc(OCc5ccccc5)c(C(F)(F)F)c4)c3c2)o1 | 5.29% | 2.9% | 3.77% | 3.21% | 3.55% | -0.56% | 10.4% | 9.71% | 33.4% | 4.03%
17 | Nc1nc(-c2ccc(F)cc2)c(-c2ccc3ncccc3n2)s1 | 15.2% | 5.51% | 5.14% | 1.8% | 5.58% | 4.65% | 6.61% | 16.8% | 48.5% | 2.2%
